# From PubChem BioAssay
# An excerpt weighted towards active compounds, which were near 2.2% of everything screened.
# Ba/F3 V617F tox: reduce viability of Ba/F3 cells dependent on JAK2V617F; hit rate 1.1% among 220,000; inhibition, % at 5.6 µM; AID 1446; Ba/F3 EpoR-JAK2V617F viability, ATP luminescence;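 active = inhibition above the campaign mean plus 3 SD over all tested compounds, cut at about 24% in these data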;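 also: cytokine-independent growth of Ba/F3 cells driven by EpoR plus mutant JAK2; 0% = DMSO-treated cells and 100% = JAK inhibitor I control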
# BaF3 parental: parental Ba/F3 viability inhibition as JAK2V617F counter-screen | CellTiter-Glo ATP luminescence | inhibition, % at 5.6 µM | hit rate 1.1% among 220,000;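 active = inhibition above a per-campaign cutoff, the mean inhibition of all tested compounds plus 3 SD, cut at about 27% in these data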;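 also: 0% = DMSO wells and 100% = JAK Inhibitor I control wells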
# IEC-6 cytotox: IEC-6 cytotoxicity, counter-screen for KLF5 inhibitors; luminescence viability; inhibition, % at 5 µM; hit rate 0.78% among 290,000; in the data active = inhibition above about 22%;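 also: 0% = plate median of test compound wells and 100% = cytotoxic reference compound wells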
# APP transl inh: APP translation inhibition. SH-SY5Y APP 5'UTR-luciferase reporter, luminescence. inhibition, % at 2 µM. hit rate 0.82% among 190,000. AID 1285;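 active = inhibition above a set limit, derived from the sample mean plus 3 SD, cut at about 45% in these data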
# aSyn UTR inh: MLPCN primary screen, SNCA 5' untranslated region; alpha-synuclein 5'UTR reporter, inhibitor activity; inhibition, % (tested at 7.5 µM); hit rate 0.82% among 300,000; in the data active = inhibition above about 60%;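 also: H4 neuroglioblastoma cells stably carrying SNCA 5'UTR luciferase fusion; 0% = DMSO wells and 100% = positive control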
# KLF5 inhibitor: suppresses KLF5 promoter-driven expression; DLD-1 KLF5 promoter-luciferase reporter, luminescence; inhibition, % at 5 µM; hit rate 0.23% among 290,000;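 active = inhibition above a per-plate limit of that plate's mean compound inhibition plus 3 SD, cut at about 60% in these data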;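 also: 0% = DMSO wells and 100% = LY294002 at 200 µM; higher means less KLF5 promoter-driven luciferase light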
# The depositor's hits bear a star; x = no result shown.
SMILES,Ba/F3 V617F tox,BaF3 parental,IEC-6 cytotox,APP transl inh,aSyn UTR inh,KLF5 inhibitor
O=C(c1cccs1)c1c[nH]cc1-c1ccccc1,x,x,x,x,7.8,x
CC(=O)Nc1ccc(S(=O)(=O)N2C(C)CCCC2C)cc1 (configuration not stated),x,x,5.5,x,3.2,-11.6
Cc1cc(C)c(NC(=O)COC(=O)c2ccc([N+](=O)[O-])s2)c(C)c1,1.7,3.1,8.2,-12.5,17.8,5.8
Cc1nn(Cc2ccc(Cl)cc2)c(C)c1NC(=O)CCCn1nc([N+](=O)[O-])c(Cl)c1C,2.6,4.5,3.4,9.0,27.2,1.9
CC1(C)CC(=O)C=C(c2cccnc2)C1,x,x,x,x,11.9,x
CC(C)N1CCc2c(sc(NC(=O)CN3C(=O)c4ccccc4C3=O)c2C(N)=O)C1,-1.2,5.9,-1.0,-9.9,12.1,-25.3
CN(C)c1ccc(P(=O)(OCc2ccccc2)C(O)c2ccccc2)cc1 (configuration not stated),-1.2,-2.7,1.1,x,-4.2,1.7
COc1cc(C(=O)Nc2ccc3c(c2)CCN3C(C)=O)cc(OC)c1OC,78.2*,79.2*,40.1*,81.0*,96.9*,27.9
O=C(NC1CC1)c1ccc(Cl)c(S(=O)(=O)N2CCOCC2)c1,x,x,-5.0,x,4.6,-12.3
COc1ccc(/C=N/NC(=O)c2ccco2)cc1COc1ccc(F)cc1,x,x,2.5,x,22.1,-23.1
COC(=O)c1ccc2nc(Nc3nc4c(F)cc(F)cc4s3)sc2c1,2.1,6.5,10.5,4.0,-11.7,91.8*
CCn1c(C)c(P(c2ccccc2)c2ccccc2)[n+]2ccccc12,68.7*,70.0*,-0.9,6.7,16.5,-4.9
Cc1ccc(NC(=O)CSc2nnc(-c3ccco3)c(-c3ccco3)n2)cc1,0.8,0.6,-20.2,31.3,22.0,-5.8
CSc1ccc(/C=C/C(=O)N2CCN(c3ccccn3)CC2)cc1,x,x,1.3,x,5.7,-34.1
Fc1ccccc1/C=C/c1ccc2ccccc2n1,-0.1,4.7,2.3,-195.5,35.0,-129.4
CCCCC(CCC(=O)O)(C(=O)OCC)c1csc(Nc2ccc(OCC)cc2)n1 (configuration not stated),4.6,3.1,3.2,x,5.7,37.2
CCCCSc1nnc(-c2ccc(C)cc2)n1C,30.5*,35.2*,4.7,-38.0,-109.3,-41.3
CC(=NCc1cccc(Cl)c1)c1nc(-c2ccco2)oc1O,53.0*,49.4*,0.9,-18.1,36.9,11.8
Cc1csc(NC(=O)CCc2c(C)nc3cc(-c4ccc(Cl)cc4)nn3c2C)n1,5.5,6.7,10.0,53.7*,x,-1.4
Cc1cc(C)c(S(=O)(=O)N2CCCCC2CCNC(=O)C(=O)NCc2ccco2)c(C)c1 (configuration not stated),x,x,x,x,-7.7,x
Cc1[nH][nH]c(=O)c1C(c1c(C)[nH][nH]c1=O)c1cn(Cc2ccc(Cl)c(Cl)c2)c2ccccc12,0.3,8.0,8.4,80.8*,90.3*,-17.5
Cc1ccc(-c2nc(CSCC(=O)N3CCN(c4ccccn4)CC3)c(C)o2)cc1,-3.4,6.8,-1.0,11.6,21.7,-18.2
COc1cc(/C=C(\C#N)C(N)=O)ccc1OCc1c(C)no[n+]1[O-],-5.2,0.5,-5.5,x,-12.5,-27.1
Cc1ccc(-n2nnnc2-c2cccc(C)c2)cc1,-1.4,0.9,-5.6,3.7,4.1,-30.8
CCc1nnc(N/N=C/c2c(Cl)cccc2Cl)n1N,2.6,5.0,61.9*,-10.4,3.9,-13.3
SMILES,Ba/F3 V617F tox,BaF3 parental,IEC-6 cytotox,APP transl inh,aSyn UTR inh,KLF5 inhibitor
COc1ccc(/C=N/NC(=O)c2ccncc2)cc1COc1ccc(NC(C)=O)cc1,-0.1,0.7,-2.2,x,80.0*,-15.0
Cn1c(=N)n(CC(=O)c2ccc(Cl)c(Cl)c2)c2ccccc21,x,x,10.6,x,80.8*,41.2
[2H]C(CCOS(N)(=O)=O)c1ccc(C(C)(C)C)cc1 (configuration not stated),x,x,13.0,x,80.0*,7.3
CCc1ccc(Nc2cnn(C34CC5CC(CC(CC(=O)O)(C5)C3)C4)c(=O)c2Cl)cc1,-0.6,3.1,-7.2,57.3*,-5.6,-13.4
CCCc1cc(C(=O)NNC(=S)NC2CCCCC2)cs1,x,x,7.1,x,-29.1,-42.6
COc1ccc(C=C2c3ccccc3C(=O)c3ccccc32)c(OC)c1,83.8*,82.7*,86.6*,x,97.6*,61.4
CC1CCC(C(C)C)C(OCC(O)C[N+]2(C)CCCCC2)C1 (configuration not stated),27.7*,49.6*,2.1,4.0,10.7,-32.6
CCCn1c2c(c(=N)c3c1CCC3)CCCC2,64.9*,65.2*,-0.7,-8.7,2.4,-31.9
CCCc1c(C)nc(N2CCN(c3ccccc3OC)CC2)[nH]c1=O,x,x,10.4,x,-19.0,-28.3
CCC(C(=O)NC1CCCCCC1)n1nc(C)c2c(C)n(-c3ccccc3)nc2c1=O (configuration not stated),x,x,1.9,x,11.5,-15.2
CCCCCCN1Cc2ccccc2C1,2.5,3.1,3.4,-74.9,-117.1,-22.5
COc1ccc(S(=O)(=O)N(CC(=O)NN=C2CCN(C)CC2)c2cc(Cl)ccc2OC)cc1OC,x,x,-3.9,x,9.5,-7.7
O=C(CN1C(=O)c2ccccc2S1(=O)=O)c1ccc(F)cc1,-0.4,0.9,-2.1,x,91.6*,-15.3
CCCCC[n+]1cccc2c3ccccc3ccc21,100.0*,77.3*,14.3,16.2,26.4,48.6
O=C(CSc1nnc(-c2ccco2)c(-c2ccco2)n1)Nc1ccccc1,-3.4,-1.1,-14.0,50.1*,18.7,-5.9
COc1ccc(C(=O)c2cc([N+](=O)[O-])ccc2N2CCN(C)CC2)cc1,73.6*,84.8*,74.1*,64.6*,-39.9,54.6
N#CCCN(C(=O)COC(=O)CCN=C1NS(=O)(=O)c2ccccc21)c1ccc(F)cc1,x,x,x,x,10.1,x
Cc1ccc(C)c(NC(=O)CSc2nnc3n2CCCCC3)c1,0.8,4.8,-1.1,-7.5,-0.7,9.2
Cc1ccc2nc(C)c(C(=O)NN=C3CCCCCC3)n2c1,-1.5,1.9,9.4,83.9*,-15.7,-8.7
COc1ccc(S(=O)(=O)N2c3cc(Cl)ccc3Oc3nc4ccccc4nc32)cc1,-4.8,-0.8,5.2,-17.2,99.6*,-6.7
Cc1ccc(S(=O)(=O)N2CCCCC2)cc1C(=O)OC1CCCCC1=O (configuration not stated),x,x,x,x,20.0,x
CC(NC1c2ccccc2-c2ccccc21)c1ccccc1 (configuration not stated),x,x,0.3,x,9.4,-35.0
O=C(CSc1nc2ccc(Cl)cc2[nH]1)Nc1ccc2[nH]c(=O)[nH]c2c1,x,x,x,x,-5.5,x
Clc1ccc(-c2c[n+](Cc3ccc(Cl)cc3Cl)c3n2CCCCC3)cc1,73.3*,72.9*,6.0,x,8.0,-0.1
CCCCC(=O)Nc1ccc(C(=O)N2CCN(c3ccccc3OC)CC2)cc1,7.4,11.2,-1.2,68.7*,-40.2,-44.8
Nc1ccc(-c2nc3c(Cl)cc(N)cc3[nH]2)cc1,3.1,-4.7,8.5,63.2*,85.2*,42.0
CC(=O)Nc1cc(OC(C)=O)c2nonc2c1OC(C)=O,101.3*,103.2*,99.9*,16.6,x,115.2*
